# According to the supplement of paper PMC12282887:
# ± gives the standard deviation of the averaged measurements.
# Legend:
# Assay in all cases: promoter activity interaction Z-score (Lux/OD deviation from empty-vector control); higher = stronger promoter induction by the compound
# [1] = test system: E. coli BW25113 acrABp lux reporter
# How it was run: (§1)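 Four 1:2 dilutions of each compound were tested in biological duplicates on E. coli BW25113 carrying low-copy luxCDABE promoter reporters, either wild type or deleted for one of three genes. Cultures of 40 µl LB Lennox in 384-well plates were kept at 37°C and read for OD600 and luminescence every 30 min for 12 h. Integration windows were 0–8 h for wild type and 1–9 h for deletion strains, and wells under 10% of the median growth value were discarded. The score is a Z-transformed residual of growth-normalised luminescence relative to a control fit.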
# [2] = test system: E. coli BW25113 micFp lux reporter
# How it was run: as §1
# [3] = test system: E. coli BW25113 ompFp lux reporter
# How it was run: as §1
# [4] = test system: E. coli BW25113 robp lux reporter
# How it was run: as §1
# [5] = test system: E. coli BW25113 soxSp lux reporter
# How it was run: as §1
# [6] = test system: E. coli BW25113 tolCp lux reporter
# How it was run: as §1
# [7] = 0.47 µg/ml, genetic background: wild type
# [8] = 0.47 µg/ml, genetic background: ΔmarA
# [9] = 0.47 µg/ml, genetic background: Δrob
# [10] = 0.47 µg/ml, genetic background: ΔsoxS
# [11] = 0.93 µg/ml, genetic background: wild type
# [12] = 0.93 µg/ml, genetic background: ΔmarA
# [13] = 0.93 µg/ml, genetic background: Δrob
# [14] = 0.93 µg/ml, genetic background: ΔsoxS
# [15] = 1.9 µg/ml, genetic background: wild type
# [16] = 1.9 µg/ml, genetic background: ΔmarA
# [17] = 1.9 µg/ml, genetic background: Δrob
# [18] = 1.9 µg/ml, genetic background: ΔsoxS
# [19] = 3.7 µg/ml, genetic background: wild type
# [20] = 3.7 µg/ml, genetic background: ΔmarA
# [21] = 3.7 µg/ml, genetic background: Δrob
# [22] = 3.7 µg/ml, genetic background: ΔsoxS
compound,measurement,setting,value
CC1(C)S[C@@H]2[C@H](NC(=O)Cc3ccccc3)C(=O)N2[C@H]1C(=O)O [Penicillin G],promoter activity interaction Z-score,[1]; [7],-0.119 ± 0.09
same,promoter activity interaction Z-score,[1]; [8],-0.131 ± 0.52
same,promoter activity interaction Z-score,[1]; [9],0.0104 ± 0.26
same,promoter activity interaction Z-score,[1]; [10],0.211 ± 0.039
same,promoter activity interaction Z-score,[1]; [11],-0.14 ± 0.13
same,promoter activity interaction Z-score,[1]; [12],0.592 ± 0.63
same,promoter activity interaction Z-score,[1]; [13],0.28 ± 0.04
same,promoter activity interaction Z-score,[1]; [14],0.575 ± 0.16
same,promoter activity interaction Z-score,[1]; [15],-0.0936 ± 0.033
same,promoter activity interaction Z-score,[1]; [16],0.128 ± 0.61
same,promoter activity interaction Z-score,[1]; [17],-0.00373 ± 0.015
same,promoter activity interaction Z-score,[1]; [18],0.229 ± 0.28
same,promoter activity interaction Z-score,[1]; [19],0.0671 ± 0.041
same,promoter activity interaction Z-score,[1]; [20],0.328 ± 0.92
same,promoter activity interaction Z-score,[1]; [21],0.156 ± 0.023
same,promoter activity interaction Z-score,[1]; [22],0.14 ± 0.13
same,promoter activity interaction Z-score,[2]; [7],-0.185 ± 0.12
same,promoter activity interaction Z-score,[2]; [8],-0.107 ± 0.0057
same,promoter activity interaction Z-score,[2]; [9],-0.126 ± 0.1
same,promoter activity interaction Z-score,[2]; [10],-0.069 ± 0.047
same,promoter activity interaction Z-score,[2]; [11],-0.247 ± 0.14
same,promoter activity interaction Z-score,[2]; [12],-0.0395 ± 0.093
same,promoter activity interaction Z-score,[2]; [13],-0.135 ± 0.1
same,promoter activity interaction Z-score,[2]; [14],0.069 ± 0.064
same,promoter activity interaction Z-score,[2]; [15],-0.228 ± 0.13
same,promoter activity interaction Z-score,[2]; [16],0.0369 ± 0.038
same,promoter activity interaction Z-score,[2]; [17],-0.142 ± 0.026
same,promoter activity interaction Z-score,[2]; [18],0.21 ± 0.0048
same,promoter activity interaction Z-score,[2]; [19],-0.333 ± 0.01
same,promoter activity interaction Z-score,[2]; [20],-0.118 ± 0.043
same,promoter activity interaction Z-score,[2]; [21],-0.11 ± 0.08
same,promoter activity interaction Z-score,[2]; [22],-0.156 ± 0.19
same,promoter activity interaction Z-score,[3]; [7],0.195 ± 0.027
same,promoter activity interaction Z-score,[3]; [8],-0.0479 ± 0.074
same,promoter activity interaction Z-score,[3]; [9],-0.032 ± 0.25
same,promoter activity interaction Z-score,[3]; [10],0.447 ± 0.11
same,promoter activity interaction Z-score,[3]; [11],0.206 ± 0.52
same,promoter activity interaction Z-score,[3]; [12],0.589 ± 0.67
same,promoter activity interaction Z-score,[3]; [13],0.432 ± 0.096
same,promoter activity interaction Z-score,[3]; [14],0.381 ± 0.3
same,promoter activity interaction Z-score,[3]; [15],-0.392 ± 0.093
same,promoter activity interaction Z-score,[3]; [16],0.0358 ± 0.0037
same,promoter activity interaction Z-score,[3]; [17],0.00513 ± 0.15
same,promoter activity interaction Z-score,[3]; [18],0.64 ± 0.076
same,promoter activity interaction Z-score,[3]; [19],0.719 ± 0.27
same,promoter activity interaction Z-score,[3]; [20],1.16 ± 0.19
same,promoter activity interaction Z-score,[3]; [21],1.35 ± 0.66
same,promoter activity interaction Z-score,[3]; [22],1.7 ± 0.7
same,promoter activity interaction Z-score,[4]; [7],0.349 ± 0.073
same,promoter activity interaction Z-score,[4]; [8],-0.4 ± 0.07
same,promoter activity interaction Z-score,[4]; [9],0.363 ± 0.43
same,promoter activity interaction Z-score,[4]; [10],0.277 ± 0.35
same,promoter activity interaction Z-score,[4]; [11],0.428 ± 0.22
same,promoter activity interaction Z-score,[4]; [12],0.187 ± 0.37
same,promoter activity interaction Z-score,[4]; [13],0.468 ± 0.14
same,promoter activity interaction Z-score,[4]; [14],1.15 ± 0.22
same,promoter activity interaction Z-score,[4]; [15],0.165 ± 0.58
same,promoter activity interaction Z-score,[4]; [16],0.313 ± 0.31
same,promoter activity interaction Z-score,[4]; [17],0.501 ± 0.075
same,promoter activity interaction Z-score,[4]; [18],1.21 ± 0.031
same,promoter activity interaction Z-score,[4]; [19],-0.01 ± 0.15
same,promoter activity interaction Z-score,[4]; [20],-0.105 ± 0.66
same,promoter activity interaction Z-score,[4]; [21],0.319 ± 0.12
same,promoter activity interaction Z-score,[4]; [22],0.575 ± 0.42
same,promoter activity interaction Z-score,[5]; [7],-0.0325 ± 0.0094
same,promoter activity interaction Z-score,[5]; [8],-0.123 ± 0.17
same,promoter activity interaction Z-score,[5]; [9],-0.201 ± 0.0035
same,promoter activity interaction Z-score,[5]; [10],0.0709 ± 0.024
same,promoter activity interaction Z-score,[5]; [11],-0.167 ± 0.16
same,promoter activity interaction Z-score,[5]; [12],0.103 ± 0.074
same,promoter activity interaction Z-score,[5]; [13],-0.163 ± 0.14
same,promoter activity interaction Z-score,[5]; [14],0.0504 ± 0.19
same,promoter activity interaction Z-score,[5]; [15],-0.132 ± 0.13
same,promoter activity interaction Z-score,[5]; [16],-0.0824 ± 0.12
same,promoter activity interaction Z-score,[5]; [17],-0.0996 ± 0.047
same,promoter activity interaction Z-score,[5]; [18],0.084 ± 0.14
same,promoter activity interaction Z-score,[5]; [19],-0.201 ± 0.12
same,promoter activity interaction Z-score,[5]; [20],0.0156 ± 0.13
same,promoter activity interaction Z-score,[5]; [21],-0.136 ± 0.17
same,promoter activity interaction Z-score,[5]; [22],-0.126 ± 0.39
same,promoter activity interaction Z-score,[6]; [7],-0.848 ± 1
same,promoter activity interaction Z-score,[6]; [8],-0.0171 ± 0.012
same,promoter activity interaction Z-score,[6]; [9],0.219 ± 0.5
same,promoter activity interaction Z-score,[6]; [10],0.375 ± 0.55
same,promoter activity interaction Z-score,[6]; [11],-0.35 ± 0.54
same,promoter activity interaction Z-score,[6]; [12],-0.485 ± 0.89
same,promoter activity interaction Z-score,[6]; [13],-0.163 ± 0.37
same,promoter activity interaction Z-score,[6]; [14],0.352 ± 0.23
same,promoter activity interaction Z-score,[6]; [15],-0.309 ± 1
same,promoter activity interaction Z-score,[6]; [16],-0.171 ± 0.9
same,promoter activity interaction Z-score,[6]; [17],-0.0507 ± 1.1
same,promoter activity interaction Z-score,[6]; [18],0.284 ± 0.24
same,promoter activity interaction Z-score,[6]; [19],-0.124 ± 0.38
same,promoter activity interaction Z-score,[6]; [20],-0.297 ± 0.25
same,promoter activity interaction Z-score,[6]; [21],-0.675 ± 1.1
same,promoter activity interaction Z-score,[6]; [22],0.109 ± 0.61
